# Measured values from the supplement of paper PMC10981050.
# “And” between values parts separate entries of the source, which are not always exact repeats. Equal values may be shown once. Where a name gives a salt, the structure may show the parent alone.
# Key:
# Test in all cases: cell viability relative to vehicle control; higher = less cytotoxic
# Settings in all cases: 10 µM
# [1] = test system: K562
# Method in brief: (§1)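 Four leukaemia lines, as CRISPR-edited mutant clones and isogenic wild-type clones, were tested against Selleck bioactive, kinase and epigenetic probe libraries after removal of identity-inconsistent compounds. Cells were exposed to a single 10 µM dose for 48 h, and CellTiter-Glo luminescence was then read. Viability was calculated relative to the on-plate vehicle control.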
# [2] = test system: MARIMO
# Method in brief: as §1
# [3] = test system: MOLM14
# Method in brief: as §1
# [4] = test system: OCI-AML2
# Method in brief: as §1
Structure (SMILES),cell viability ([1]; SRSF2 genotype: SRSF2 P95H/wt),cell viability ([1]; SRSF2 genotype: SRSF2 wt/wt),cell viability ([2]; SRSF2 genotype: SRSF2 P95H/wt),cell viability ([2]; SRSF2 genotype: SRSF2 wt/wt),cell viability ([3]; SRSF2 genotype: SRSF2 P95H/wt),cell viability ([3]; SRSF2 genotype: SRSF2 wt/wt),cell viability ([4]; SRSF2 genotype: P95H/wt),cell viability ([4]; SRSF2 genotype: wt/wt)
N#Cc1cc2cc(CN3CCC(Nc4ncnc5sc(CC(F)(F)F)cc45)CC3)ccc2[nH]1,3.53% and 2.57%,19.3%,44.3%,51.2%,22.6%,23.4%,0.63%,21.5%
Fc1cc(-c2cccc3ncc(-c4cnn(C5CCNCC5)c4)nc23)cc(F)c1CN1CCOCC1,3.45% and 6.22%,7.58%,31.9%,5.4%,0.59%,0.69%,0.94%,2.89%
CCOC(=O)c1[nH]c2cc(Cl)ccc2c1C(C(=O)NC(C)(C)C)N(C=O)Cc1ccc(Cl)cc1 (stereo not drawn),78.9% and 75.1%,75.3%,68.1%,74.4%,44.1%,57.5%,77.3%,64.2%
C=C1[C@H](OC(=O)/C=C(\C)CC)C[C@@H](C(C)C)[C@@H]2[C@@H]([C@@H](C)OC(C)=O)C(=O)C[C@@H]12 [Tussilagone],83% and 91.6%,89.5%,57%,53.2%,64.5%,71.3%,56.6%,77.6%
Cc1ncc([N+](=O)[O-])n1CC(C)O (stereo not drawn) [Secnidazole (Flagentyl)],100% and 109%,106%,100%,105%,104%,108%,114%,93.1%
Nc1ccn([C@@H]2CS[C@H](CO)O2)c(=O)n1 [Lamivudine (Epivir)],100% and 99.5%,102%,105%,104%,99.8%,105%,106%,114%
COc1cc2c(cc1OC)CN(C(=O)/C=C/c1c(-c3ccccc3)n(C)c3ncccc13)CC2,63.9% and 81.1%,71.3%,69.1%,70.5%,47.7%,44.2%,51.6%,49%
Cc1ccc(Cl)cc1N(CC(=O)Nc1c(F)cccc1F)S(C)(=O)=O,104% and 111%,116%,99.5%,106%,102%,105%,110%,124%
CN1CCC(=C2c3ccccc3C=Cc3ccccc32)CC1 [Cyproheptadine hydrochloride (Periactin)],90.8% and 86.3%,83%,77.3%,89%,72.5%,91.5%,81.1%,85%
CC(C)CCn1c(CN2CCN(C(=O)C3CC3)CC2)nc2c1c(=O)n(C)c(=O)n2C,105% and 116%,112%,99.7%,102%,105%,104%,114%,116%
Nc1nc2n[nH]nc2c(=O)[nH]1 [Azaguanine-8],85.3% and 81.8%,82.5%,76.2%,68.1%,82.7%,86.6%,70.9%,54.6%
COc1cc2c(=O)c3c(O)c([C@@H]4O[C@H](CO[C@@H]5OC[C@](O)(CO)[C@H]5O)[C@@H](O)[C@H](O)[C@H]4O)c(O)cc3oc2cc1O [Polygalaxanthone III],99.2% and 105%,98%,100%,98.8%,101%,98.4%,105%,97.3%
COc1cccc(-c2cc(NCc3ccc4c(c3)OCO4)nc(N)n2)c1 [Wnt agonist 1],9.55% and 31.1%,26.2%,8.72%,9.19%,7.29%,4.03%,11%,13.1%
Cc1ccc(C(C)C)cc1O [Carvacrol],100% and 101%,98.7%,95.5%,99%,99%,100%,92.8%,100%
O=c1c(N=Nc2nccs2)c(-c2ccccc2)[nH]n1-c1nc(-c2ccccc2)cs1,88.4% and 89.2%,88.4%,94.2%,106%,92.9%,95.9%,103%,105%
CC(C)(c1ccc(OCC(O)CO)cc1)c1ccc(OCC(O)CCl)cc1 (stereo not drawn),82.3% and 81.7%,85.8%,83.5%,104%,86%,90.9%,84.8%,86.5%
CC(=O)OCC(=O)[C@@]12OC(C)(C)O[C@@H]1C[C@H]1[C@@H]3C[C@H](F)C4=CC(=O)C=C[C@]4(C)[C@@]3(F)[C@@H](O)C[C@@]12C [Fluocinonide (Vanos)],100% and 105%,108%,110%,106%,107%,94.8%,111%,117%
NC1CC1c1ccc(-c2cccc(O)c2)cc1 (stereo not drawn),96.2% and 104%,97.1%,88.3%,106%,99.4%,99.1%,87%,92%
COc1ccc(-n2nc(C(N)=O)c3c2C(=O)N(c2ccc(N4CCCCC4=O)cc2)CC3)cc1 [Apixaban],99.3% and 102%,103%,97.9%,112%,107%,105%,98%,96.7%
CCn1cc(C(=O)O)c(=O)c2cc(F)c(N3CCN(C)CC3)cc21 [Pefloxacin Mesylate Dihydrate],83.5% and 78%,80.7%,88%,94.2%,87.7%,92.1%,90.9%,94.8%
COC(=O)c1cc(OC)c2c(c1-c1c(C(=O)OC)cc(OC)c3c1OCO3)OCO2 [Bifendate],109%,98.7%,101%,101%,99.3%,101%,106%,94.3%
